DT40 TDP1 no CPT: qHTS for Inhibitors of human tyrosyl-DNA phosphodiesterase 1 (TDP1): qHTS in cells in absence of CPT. DT40 Tdp1-/- hTDP1 cells, no CPT, ATP luminescence, 48 h. Potency, µM (top dose mostly 46.2 µM), most hits filed as inhibitors. 420,000 compounds, 15% hits; also: nearly all actives have a fitted effect of over 55% in size
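Chicken DT40 Tdp1-/- cells complemented with human TDP1, screened without camptothecin (DMSO vehicle only), 400 cells/well. Compounds pin-transferred, cells incubated at 37 °C for at least 48 hr. Growth read as ATP-dependent luminescence (CellTiter-Glo, 30 min at RT).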
IL-1B inflam inh: qHTS for Inhibitors of Inflammasome Signaling: IL-1-beta AlphaLISA Primary Screen; THP-1 LPS/ATP IL-1B secretion, AlphaLISA, 16 h; active compounds read low; activity change, % at 57.5 µM; 360,000 compounds, 4.7% hits; in the data active = activity change below about -50%; inconclusive = mostly about -30% to -49%
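Secreted IL-1B measured by AlphaLISA bead assay after 16 h compound exposure of THP-1 cells; compounds (final up to 57.5 uM) added 1 h before LPS (250 ng/mL) and ATP (1.25 mM) stimulation; lower signal means less secretion.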
DT40 TDP1 CPT: qHTS for Inhibitors of human tyrosyl-DNA phosphodiesterase 1 (TDP1): qHTS in cells in presence of CPT. chicken DT40 Tdp1-/-;hTDP1 cells + 20 nM CPT, ATP luminescence, 48 h. Potency, µM (highest dose often 46.2 µM), actives largely listed as inhibitors. 420,000 compounds, 12% hits. AID 686979, 2013; also: nearly all actives have a fitted effect of over 55% in size
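Chicken DT40 Tdp1-/- cells stably complemented with human TDP1 were seeded at 400 cells/well in medium containing 20 nM camptothecin, exposed to pin-transferred compounds, and grown at 37 °C for at least 48 hr. Viability was read as ATP luminescence.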
HT1080 IDH1KD tx: qHTS for induction of synthetic lethality in tumor cells producing 2HG: qHTS for the HT-1080-IDH1KD cell line; HT-1080 IDH1 knockdown viability, ATP luminescence, 48 h; Potency, µM (doses to about 46.1 µM), hits mostly cytotoxic; 360,000 compounds, 2% hits; AID 686971, 2013
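Using the IDH1-knockdown HT-1080 line run in the same batch and compound series as the NT line, viability after 48 h at 37 °C was determined by CellTiter-Glo luminescence and expressed as % activity.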
HT1080-NT tox: qHTS for induction of synthetic lethality in tumor cells producing 2HG: qHTS for the HT-1080-NT fibrosarcoma cell line; HT-1080-NT fibrosarcoma viability, CellTiter-Glo ATP luminescence, 48 h; AID 686970, 2013; 360,000 compounds, 1.6% hits; Potency, µM (top dose mostly 46.1 µM), actives largely listed as cytotoxic;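 also: NT is the 2HG producing partner of a matched IDH1 knockdown line; nearly all actives have a fitted effect of over 55% in size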
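HT-1080-NT fibrosarcoma cells (2HG-overproducing), 750 cells/well in RPMI with 5% FBS, dosed after 2 h and incubated 48 h at 37C. CellTiter-Glo luminescence normalized to DMSO and no-cell wells; concentration-response curves fitted and classed.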
Large screens that a line does not name were inactive. In the library only some 19% were active in any assay of this set; here they are far more common. Unless noted, calls follow the shape of the dose curve; as a rule, active = well fitted curve in the direction sought with a large enough effect; inconclusive = small, poorly fitted or top-dose-only effect, or another doubt; inactive = no such curve, though single readings can be large; an effect the other way counts as inactive or inconclusive.

Cn1cc(CNCc2cn(C)nc2-c2ccc(C3CCCCC3)cc2)cn1	DT40 TDP1 no CPT 18µM, IL-1B inflam inh -71, DT40 TDP1 CPT inconclusive, HT1080 IDH1KD tx inconclusive, HT1080-NT tox inconclusive
Cc1cccc(NC(=O)c2sc(C)nc2C)c1	none
O=c1cc(-c2ccccc2Cl)oc2c(NS(=O)(=O)c3ccccc3OC(F)(F)F)ccc(O)c12	DT40 TDP1 no CPT inconclusive, DT40 TDP1 CPT 21µM, HT1080-NT tox inconclusive
COCCNC(=O)c1cc(-c2ccccc2)n(Cc2cc(C)no2)n1	none
Cc1nn(S(=O)(=O)c2ccc(C(C)(C)C)cc2)c(C)c1S(=O)(=O)N1CCCCCC1	none (no result: IL-1B inflam inh, HT1080 IDH1KD tx, HT1080-NT tox)
CN1CCN(C(=S)NC(=O)/C=C/c2cccs2)CC1	none
O=C1CCCN2N=C(SCC(=O)Nc3ccccc3C(F)(F)F)SC2=N1	none
C(=C\c1ccccc1)/CN1CCN(C(c2cc3ccccc3o2)c2nnnn2C2CCCC2)CC1 (centres undefined)	DT40 TDP1 no CPT inconclusive, DT40 TDP1 CPT inconclusive
COCCNc1nc(NCCCN2CCCC2=O)c2sccc2n1	none
Cc1cc(S(=O)(=O)Nc2cc3c(cc2NCc2ccccc2)n(C)c(=O)n3C)ccc1F	DT40 TDP1 no CPT 11.6µM, DT40 TDP1 CPT 7.31µM (no result: IL-1B inflam inh, HT1080 IDH1KD tx, HT1080-NT tox)
CCCCOc1ccc(CSC2=NCCN2)cc1[N+](=O)[O-]	DT40 TDP1 no CPT 21µM, IL-1B inflam inh -99, DT40 TDP1 CPT 18µM, HT1080-NT tox inconclusive
COC(=O)[C@@]1(Sc2ccc(C)cc2)CC(=O)N(c2ccccc2)[C@@H]1c1ccccc1	DT40 TDP1 no CPT 18µM, DT40 TDP1 CPT 18µM, HT1080 IDH1KD tx inconclusive, HT1080-NT tox inconclusive
CNC(=O)[C@H]1O[C@H](n2cnc3c(NCc4cccc(I)c4)ncnc32)[C@@H](O)[C@@H]1O	DT40 TDP1 no CPT inconclusive (no result: IL-1B inflam inh, HT1080 IDH1KD tx, HT1080-NT tox)
CCC(C(=O)NC1CCCC1)n1c(-c2ccnc3ccccc23)nc2ccccc21 (centres undefined)	DT40 TDP1 no CPT inconclusive, IL-1B inflam inh -58.7, DT40 TDP1 CPT inconclusive
CN(CCc1ccccc1)C(=O)c1ccc(NC(=O)Cc2cccc(NC(=O)C3CCN(C(=O)C4CCC4)CC3)c2)cc1	DT40 TDP1 no CPT 21µM, DT40 TDP1 CPT 16µM
CCc1nc2c(OCc3ccccc3)cccn2c1N(C)C(=O)c1ccc(OC)cc1	DT40 TDP1 no CPT inconclusive, HT1080-NT tox inconclusive
CCOc1ccc(S(=O)(=O)N2CCCC(C(=O)N3CCN(c4ccccc4)CC3)C2)cc1 (centres undefined)	DT40 TDP1 no CPT 21µM, DT40 TDP1 CPT 16µM
CC(C)c1ccc(C(=O)N2CCCC(c3cc(C(=O)NCc4ccccc4)no3)C2)cc1 (centres undefined)	DT40 TDP1 no CPT 15µM, DT40 TDP1 CPT 13µM, HT1080 IDH1KD tx inconclusive
CCC1CCc2sc(C(=O)N(C)CC(=O)Nc3ccc(OC)cc3)cc2C1 (centres undefined)	DT40 TDP1 no CPT 20.6µM, DT40 TDP1 CPT inconclusive
COc1ccc(S(=O)(=O)NC(=O)C2(C)CCN2C(=O)C2(c3ccccc3)CCCC2)cc1 (centres undefined)	DT40 TDP1 no CPT inconclusive, DT40 TDP1 CPT inconclusive
O=C(C(c1ccccc1)c1ccccc1)N1CCN(Cc2ccco2)CC1	DT40 TDP1 no CPT inconclusive, DT40 TDP1 CPT inconclusive
O=C(NCc1ccccc1)C(c1ccc(C(F)(F)F)cc1)n1c(=O)c(-c2cc3ccccc3[nH]2)nc2ccccc21 (centres undefined)	DT40 TDP1 no CPT 14.6µM, DT40 TDP1 CPT inconclusive, HT1080 IDH1KD tx inconclusive, HT1080-NT tox inconclusive
CCCC(C(=O)NCc1ccco1)N(C(=O)CNS(=O)(=O)c1ccccc1)c1ccccc1OC (centres undefined)	DT40 TDP1 no CPT inconclusive, DT40 TDP1 CPT inconclusive
Cc1ccc(NS(=O)(=O)c2cccc(C(=O)N3CCCCCC3)c2)cc1	DT40 TDP1 no CPT 21µM, DT40 TDP1 CPT inconclusive
Cc1ccc(C(=O)N2CCN(c3cc4c(cc3[N+](=O)[O-])n(C)c(=O)n4C)CC2)cc1	DT40 TDP1 no CPT inconclusive, DT40 TDP1 CPT inconclusive
Cc1c(C(=O)N2CCC3(CC2)CC(=O)c2ccccc2O3)cccc1[N+](=O)[O-]	DT40 TDP1 no CPT 23µM, DT40 TDP1 CPT 18µM
COc1cc2cc(C(=O)N(C)C3CCS(=O)(=O)C3)[nH]c2cc1OC (centres undefined)	none
CCOC(=O)C1CCN(C2=NC(=O)/C(=C/c3ccc(O)cc3)S2)CC1	DT40 TDP1 no CPT 7.31µM, DT40 TDP1 CPT inconclusive
